Reference: PubChem BioAssay (EPA / NIEHS)
Inconclusive results are not listed. Active and inactive are the calls of the source. Rule for the calls: active = hit-call score of the fitted dose curve at least 0.9, where 1 is the maximum; inconclusive = response in the unintended direction; inactive = score below 0.9.

Assays:
[1] = molecular target: Estrogen receptor (Homo sapiens) (UniProt P03372); experiment: NVS_NR_hER: NovaScreen (NVS) Nuclear Receptor Binding Assay for human Estrogen Receptor (ER) (AID 2283348)
In short: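 Radioligand competitive displacement binding to estrogen receptor from MCF7 extract, cell-free; 18 h after dosing, scintillation read-out. Primary screen in duplicate at 25 uM; actives followed up in concentration series; loss of signal vs DMSO.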

[2] = molecular target: Estrogen receptor (Homo sapiens) (UniProt P03372); experiment: OT_ER_ERaERa_1440: Odyssey Thera (OT) 24-hour HEK293T Protein-Complementation Assay for Estrogen Receptor-alpha/-alpha Homodimer (AID 2283349);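 note: hits raise fluorescence above DMSO for agonists and antagonists alike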
In short: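 HEK293T cells stably expressing the human ER alpha ligand-binding domain (aa 310-547) as a homodimer PCA were dosed for 24 hours. Fluorescence intensity was read by laser scanning cytometry, and gain of signal was fitted relative to DMSO vehicle.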

[3] = molecular target: Estrogen receptor (Homo sapiens) (UniProt P03372); experiment: OT_ER_ERaERa_0480: Odyssey Thera (OT) 8-hour HEK293T Protein-Complementation Assay for Estrogen Receptor-alpha/-alpha Homodimer (AID 2283351);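 note: rise in fluorescence from reassembled reporter fragments on ERα LBD homodimer in nucleus or whole cell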
In short: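 HEK293T, stable ERα LBD (aa 310-547) PCA homodimer; 8 h compound exposure; fluorescence intensity, laser scanning cytometer; positive fitting direction, DMSO baseline.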

[4] = molecular target: T1, Estrogen receptor (Homo sapiens) + Estrogen receptor beta (Homo sapiens) (UniProt P03372+Q92731); experiment: OT_ER_ERaERb_1440: Odyssey Thera (OT) 24-hour HEK293T Protein-Complementation Assay for Estrogen Receptor-alpha/-beta Homodimer (AID 2283356);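 note: heteromer of ER alpha and ER beta binding domains; hits raise reporter fluorescence and both agonists and antagonists give an increase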
In short: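 Stable HEK293T PCA line, ERα LBD 310-547 + ERβ LBD 263-489 fused to reporter fragments; 24 h treatment; fluorescence read by laser scanning cytometry; positive fitting direction relative to DMSO.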

[5] = molecular target: Estrogen receptor beta (Homo sapiens) (UniProt Q92731); experiment: OT_ER_ERbERb_0480: Odyssey Thera (OT) 8-hour HEK293T Protein-Complementation Assay for Estrogen Receptor-beta/-beta Homodimer (AID 2283357);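 note: active means signal gain over DMSO baseline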
In short: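 Fluorescence intensity, nuclear for agonists and nuclear plus cytoplasmic for antagonists, was quantified by laser scanning cytometry versus vehicle after 8 h treatment. The cells were HEK293T stably carrying ER beta LBD fragment-complementation partners.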

[6] = molecular target: Retinoic acid receptor alpha (Homo sapiens) (UniProt P10276); experiment: NVS_NR_hRARa_Agonist: NovaScreen (NVS) Nuclear Receptor Binding Assay for human Retinoic Acid Alpha Receptor Agonism (RAR) (AID 2283361)
In short: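 Cell-free TR-FRET binding readout with extracted receptor protein, read 2 hours after dosing; gain-of-signal fitted relative to DMSO. Screened in duplicate at 25 uM, actives then run in concentration-response.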

[7] = molecular target: chimpanzee Androgen Receptor (AR), AR (gene 747460) (UniProt O97775); experiment: NVS_NR_cAR: NovaScreen (NVS) Nuclear Receptor Binding Assay for chimpanzee Androgen Receptor (AR) (AID 2283346);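 note: radioligand displacement from AR measured by scintillation counting in a cell-free assay; a loss of bound radioligand signal versus DMSO counts as binding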
In short: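 Radioligand binding to chimpanzee AR expressed in Sf9/Sf21 cells, cell-free, measured 72 h after dosing by lysate-based scintillation counting. Loss of signal vs DMSO; initial duplicate screen at 25 uM, actives retested in concentration series.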

[8] = molecular target: PGR (gene 5241) (UniProt P06401); experiment: NVS_NR_hPR: NovaScreen (NVS) Nuclear Receptor Binding Assay for human Progestron Receptor (PR) (AID 2283360);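 note: active means loss of bound radioligand signal versus DMSO baseline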
In short: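 T47D lysate; tritiated or iodinated radioligand; scintillation count at 18 h. DMSO = negative control/baseline. Primary: 25 uM, duplicate. Secondary: concentration series for actives.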

[9] = molecular target: human Peroxisome Proliferator-activated Receptor alpha (PPARa), PPARA (gene 5465) (UniProt Q07869); experiment: NVS_NR_hPPARa: NovaScreen (NVS) Nuclear Receptor Binding Assay for human Peroxisome Proliferator-activated Receptor alpha (PPARa) (AID 2283359);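 note: activity means loss of TR-FRET signal versus DMSO baseline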
In short: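 Cell-free TR-FRET binding assay with extracted PPARα protein, read 1 h after dosing. Primary screen in duplicate at 25 uM, with actives retested in concentration series. Loss of signal versus DMSO.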

[10] = molecular target: Androgen Receptor/SRC-1 Co-activator, AR (gene 367) (UniProt P10275); experiment: OT_AR_ARSRC1_0480: Odyssey Thera (OT) 8-hour HEK293T Protein-Complementation Assay for Androgen Receptor/SRC-1 Co-activator (AID 2283354);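 note: hits raise the complementation signal above DMSO so AC50 marks enhancers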
In short: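 HEK293T cells stably expressing AR and SRC-1 fused to Venus YFP fragments, imaged 8 h after dosing. Complementation fluorescence scored as nuclear/cytoplasmic ratio at 488 nm in at least 400 cells per image; gain fitted versus DMSO.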

[11] = molecular target: T1, Estrogen receptor (Homo sapiens) + Estrogen receptor beta (Homo sapiens); experiment: OT_ER_ERaERb_0480: Odyssey Thera (OT) 8-hour HEK293T Protein-Complementation Assay for Estrogen Receptor-alpha/-beta Heterodimer (AID 2283352)
In short: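 Compound added to HEK293T cells carrying split-reporter-tagged ER-alpha and ER-beta LBDs, incubated 8 hours, then imaged by laser scanning cytometer. Signal rise in nucleus, or nucleus and cytoplasm, over vehicle was fitted in the positive direction.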

[12] = molecular target: Retinoic acid receptor alpha (Homo sapiens) (UniProt P10276); experiment: NVS_NR_hRAR_Antagonist: NovaScreen (NVS) Nuclear Receptor Binding Assay for human Retinoic Acid Alpha Receptor Antagonism (RAR) (AID 2283358)
In short: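 Cell-free TR-FRET binding assay with extracted human RARalpha in antagonist mode, read 2 h after dosing. Loss of signal was fitted relative to DMSO; the primary screen used 25 uM in duplicate, with concentration series on follow-up.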

[13] = molecular target: Bile acid receptor (Homo sapiens) (UniProt Q96RI1); experiment: NVS_NR_hFXR_Antagonist: NovaScreen (NVS) Nuclear Receptor Binding Assay for human Farnesoid X Receptor Antagonism (FXR) (AID 2283350)
In short: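 Cell-free TR-FRET ligand-binding read-out on human FXR (NR1H4) in antagonist mode, measured 1 h after dosing. Primary screen in duplicate at 25 uM, actives retested in concentration series; signal loss scored versus DMSO.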

Measured: AC50

T1 sequence (P03372 whole entry, looked up, the tested form may be a part): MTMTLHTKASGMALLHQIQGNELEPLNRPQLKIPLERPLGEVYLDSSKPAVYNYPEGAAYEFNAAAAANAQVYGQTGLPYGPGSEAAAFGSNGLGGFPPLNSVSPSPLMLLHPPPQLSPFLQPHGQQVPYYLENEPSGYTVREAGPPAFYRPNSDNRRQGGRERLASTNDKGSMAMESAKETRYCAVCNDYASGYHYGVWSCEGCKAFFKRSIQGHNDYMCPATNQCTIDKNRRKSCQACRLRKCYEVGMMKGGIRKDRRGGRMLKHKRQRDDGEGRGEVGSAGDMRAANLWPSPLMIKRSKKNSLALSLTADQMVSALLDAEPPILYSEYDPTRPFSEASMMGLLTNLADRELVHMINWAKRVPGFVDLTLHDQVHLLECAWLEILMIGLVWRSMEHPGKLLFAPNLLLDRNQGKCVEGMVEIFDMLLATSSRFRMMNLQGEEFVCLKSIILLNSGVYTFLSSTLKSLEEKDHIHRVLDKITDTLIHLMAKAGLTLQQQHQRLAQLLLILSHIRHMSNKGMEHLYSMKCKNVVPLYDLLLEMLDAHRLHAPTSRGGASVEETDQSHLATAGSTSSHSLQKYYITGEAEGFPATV
T1 sequence (Q92731 whole entry, looked up, the tested form may be a part): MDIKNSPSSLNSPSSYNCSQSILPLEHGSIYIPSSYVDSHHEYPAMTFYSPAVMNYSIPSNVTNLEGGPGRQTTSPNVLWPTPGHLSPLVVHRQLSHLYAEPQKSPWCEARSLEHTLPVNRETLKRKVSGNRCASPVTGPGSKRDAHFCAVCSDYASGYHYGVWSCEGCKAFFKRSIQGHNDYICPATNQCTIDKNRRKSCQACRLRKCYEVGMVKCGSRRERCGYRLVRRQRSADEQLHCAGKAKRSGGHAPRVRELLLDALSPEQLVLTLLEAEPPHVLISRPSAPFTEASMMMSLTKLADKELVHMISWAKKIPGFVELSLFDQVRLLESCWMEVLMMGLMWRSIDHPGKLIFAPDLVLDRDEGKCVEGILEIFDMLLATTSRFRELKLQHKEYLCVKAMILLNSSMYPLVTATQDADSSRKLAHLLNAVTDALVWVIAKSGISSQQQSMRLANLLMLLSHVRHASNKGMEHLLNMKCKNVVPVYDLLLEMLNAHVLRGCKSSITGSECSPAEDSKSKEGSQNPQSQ
Chain of Estrogen receptor (Homo sapiens) (P03372 whole entry, looked up, the tested form may be a part): as the sequence (P03372 whole entry, looked up, the tested form may be a part) above
Chain of Androgen Receptor/SRC-1 Co-activator, AR (gene 367) (P10275 whole entry, looked up, the tested form may be a part): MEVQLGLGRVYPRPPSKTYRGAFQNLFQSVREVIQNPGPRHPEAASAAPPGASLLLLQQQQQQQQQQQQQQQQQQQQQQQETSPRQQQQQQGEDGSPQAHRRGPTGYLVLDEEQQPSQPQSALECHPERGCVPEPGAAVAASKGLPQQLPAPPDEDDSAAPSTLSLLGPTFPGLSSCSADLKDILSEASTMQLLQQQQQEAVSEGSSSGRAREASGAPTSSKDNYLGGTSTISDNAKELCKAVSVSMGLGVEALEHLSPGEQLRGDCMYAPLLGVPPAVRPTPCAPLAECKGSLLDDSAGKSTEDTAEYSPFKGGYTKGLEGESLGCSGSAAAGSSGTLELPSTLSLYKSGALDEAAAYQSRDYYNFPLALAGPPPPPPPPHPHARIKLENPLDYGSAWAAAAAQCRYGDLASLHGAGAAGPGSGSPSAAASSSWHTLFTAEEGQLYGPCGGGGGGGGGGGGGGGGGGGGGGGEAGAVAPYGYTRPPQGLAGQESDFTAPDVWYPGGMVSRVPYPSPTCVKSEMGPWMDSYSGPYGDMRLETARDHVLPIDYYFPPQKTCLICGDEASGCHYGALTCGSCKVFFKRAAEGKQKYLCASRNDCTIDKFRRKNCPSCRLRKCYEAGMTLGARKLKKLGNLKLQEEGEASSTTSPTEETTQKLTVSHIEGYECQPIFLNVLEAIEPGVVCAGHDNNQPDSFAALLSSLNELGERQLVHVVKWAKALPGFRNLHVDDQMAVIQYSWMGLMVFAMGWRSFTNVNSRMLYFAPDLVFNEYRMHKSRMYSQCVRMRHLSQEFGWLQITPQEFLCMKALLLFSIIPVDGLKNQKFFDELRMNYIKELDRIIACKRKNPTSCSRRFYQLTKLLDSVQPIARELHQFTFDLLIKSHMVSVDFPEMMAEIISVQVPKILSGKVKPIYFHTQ
Chain of Estrogen receptor beta (Homo sapiens) (Q92731 whole entry, looked up, the tested form may be a part): as the sequence (Q92731 whole entry, looked up, the tested form may be a part) above
Chain of PGR (gene 5241) (P06401 whole entry, looked up): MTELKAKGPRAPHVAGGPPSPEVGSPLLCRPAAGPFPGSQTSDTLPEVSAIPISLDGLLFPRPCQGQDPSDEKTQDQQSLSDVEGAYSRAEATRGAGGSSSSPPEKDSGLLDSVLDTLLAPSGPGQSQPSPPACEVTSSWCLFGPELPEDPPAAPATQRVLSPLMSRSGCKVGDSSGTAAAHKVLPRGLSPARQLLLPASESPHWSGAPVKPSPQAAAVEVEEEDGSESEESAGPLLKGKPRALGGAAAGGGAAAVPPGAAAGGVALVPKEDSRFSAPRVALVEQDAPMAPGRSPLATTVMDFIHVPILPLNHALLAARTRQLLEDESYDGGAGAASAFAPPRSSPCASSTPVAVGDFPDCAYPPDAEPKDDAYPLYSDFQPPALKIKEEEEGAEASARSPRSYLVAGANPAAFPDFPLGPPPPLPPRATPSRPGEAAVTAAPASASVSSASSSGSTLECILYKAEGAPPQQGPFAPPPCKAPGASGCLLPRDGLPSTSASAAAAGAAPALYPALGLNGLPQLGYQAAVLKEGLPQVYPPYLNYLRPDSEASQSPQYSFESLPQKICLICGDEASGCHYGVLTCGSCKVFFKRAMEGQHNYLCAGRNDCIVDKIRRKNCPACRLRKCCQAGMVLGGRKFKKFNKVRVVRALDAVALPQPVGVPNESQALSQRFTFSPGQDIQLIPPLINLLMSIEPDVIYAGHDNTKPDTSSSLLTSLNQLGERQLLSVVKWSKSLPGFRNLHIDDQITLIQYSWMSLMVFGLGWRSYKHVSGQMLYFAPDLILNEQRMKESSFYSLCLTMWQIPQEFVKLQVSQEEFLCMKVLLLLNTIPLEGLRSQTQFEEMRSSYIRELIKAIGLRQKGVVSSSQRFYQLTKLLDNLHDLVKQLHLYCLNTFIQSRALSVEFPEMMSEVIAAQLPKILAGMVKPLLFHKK
Chain of human Peroxisome Proliferator-activated Receptor alpha (PPARa), PPARA (gene 5465) (Q07869 whole entry, looked up): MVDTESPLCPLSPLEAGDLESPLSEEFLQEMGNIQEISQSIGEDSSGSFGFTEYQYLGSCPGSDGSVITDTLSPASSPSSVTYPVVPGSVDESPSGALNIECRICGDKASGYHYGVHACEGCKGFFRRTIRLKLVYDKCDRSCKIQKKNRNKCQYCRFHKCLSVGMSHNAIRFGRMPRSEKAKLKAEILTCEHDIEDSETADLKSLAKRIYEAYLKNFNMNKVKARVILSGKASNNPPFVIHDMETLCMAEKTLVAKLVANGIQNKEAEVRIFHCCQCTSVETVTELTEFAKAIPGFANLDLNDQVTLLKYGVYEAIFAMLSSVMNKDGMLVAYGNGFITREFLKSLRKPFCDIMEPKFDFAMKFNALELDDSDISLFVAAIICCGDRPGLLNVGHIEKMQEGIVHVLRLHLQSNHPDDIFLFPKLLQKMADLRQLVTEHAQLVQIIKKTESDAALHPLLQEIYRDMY
Chain of Retinoic acid receptor alpha (Homo sapiens) (P10276 whole entry, looked up): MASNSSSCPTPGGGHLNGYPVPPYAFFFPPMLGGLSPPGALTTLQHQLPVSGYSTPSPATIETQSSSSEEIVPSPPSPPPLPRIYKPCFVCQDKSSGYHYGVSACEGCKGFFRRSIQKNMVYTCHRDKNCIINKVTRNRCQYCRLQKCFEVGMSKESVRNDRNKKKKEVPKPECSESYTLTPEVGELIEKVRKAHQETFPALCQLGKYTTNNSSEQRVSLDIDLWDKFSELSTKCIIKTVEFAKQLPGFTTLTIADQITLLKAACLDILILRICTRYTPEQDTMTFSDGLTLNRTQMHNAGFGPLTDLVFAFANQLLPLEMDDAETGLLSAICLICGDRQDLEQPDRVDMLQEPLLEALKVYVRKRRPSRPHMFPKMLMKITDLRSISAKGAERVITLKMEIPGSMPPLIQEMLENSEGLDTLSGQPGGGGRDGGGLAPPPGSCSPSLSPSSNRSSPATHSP
Chain of Bile acid receptor (Homo sapiens) (Q96RI1 whole entry, looked up): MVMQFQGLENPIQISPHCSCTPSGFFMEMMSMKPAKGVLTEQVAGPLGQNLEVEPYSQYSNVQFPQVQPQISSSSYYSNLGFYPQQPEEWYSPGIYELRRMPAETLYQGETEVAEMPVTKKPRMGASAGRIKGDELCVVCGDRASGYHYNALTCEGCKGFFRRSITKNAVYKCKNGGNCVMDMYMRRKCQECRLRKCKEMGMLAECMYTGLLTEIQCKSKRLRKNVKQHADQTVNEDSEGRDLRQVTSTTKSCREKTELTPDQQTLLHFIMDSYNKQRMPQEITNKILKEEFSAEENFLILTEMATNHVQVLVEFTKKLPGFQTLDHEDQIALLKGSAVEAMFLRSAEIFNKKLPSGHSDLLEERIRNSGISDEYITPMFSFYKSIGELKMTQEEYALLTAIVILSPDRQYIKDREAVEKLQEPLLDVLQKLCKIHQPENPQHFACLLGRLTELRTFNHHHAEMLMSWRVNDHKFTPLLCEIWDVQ

CC[C@H]1CC[C@H](NCc2cc3c(cc2OC)[C@H]2C[C@H]2C(=O)N3C)[C@H](c2ccccc2)N1
inactive: [1] | [2] | [3] | [4] | [5] | [6]

O=C(OC[C@H]1O[C@@H](OC(=O)c2cc(O)c(O)c(OC(=O)c3cc(O)c(O)c(O)c3)c2)[C@H](OC(=O)c2cc(O)c(O)c(OC(=O)c3cc(O)c(O)c(O)c3)c2)[C@@H](OC(=O)c2cc(O)c(O)c(OC(=O)c3cc(O)c(O)c(O)c3)c2)[C@@H]1OC(=O)c1cc(O)c(O)c(OC(=O)c2cc(O)c(O)c(O)c2)c1)c1cc(O)c(O)c(OC(=O)c2cc(O)c(O)c(O)c2)c1
active: [7] 0.472 µM | [8] 6.13 µM

CCOC(=O)COc1ccc2c(c1)CC(NCC(O)c1cccc(Cl)c1)CC2 (stereo not drawn)
inactive: [1] | [2] | [3] | [9]

CC(C)=CCCC(C)CCO (stereo not drawn)
inactive: [1] | [2] | [3] | [10] | [4] | [5] | [9]

O=c1n(CC2CO2)c(=O)n(CC2CO2)c(=O)n1CC1CO1 (stereo not drawn)
inactive: [2] | [3] | [11] | [4] | [5]

Cn1cnc([N+](=O)[O-])c1Sc1ncnc2nc[nH]c12
inactive: [1] | [2] | [3] | [11] | [4] | [5] | [9]

Cc1ccc(N)cc1O
inactive: [2] | [3] | [11] | [4] | [5] | [9]

Cc1ccc(S(=O)(=O)O)cc1C
inactive: [2] | [3] | [8]

CCC(C)(C)C(=O)O[C@H]1C[C@@H](C)C=C2C=C[C@H](C)[C@H](CC[C@@H]3C[C@@H](O)CC(=O)O3)[C@H]21
inactive: [1] | [2] | [3] | [11] | [4] | [5]

C=CC(=C)CCC=C(C)C
inactive: [2] | [3] | [11] | [4] | [5]

CCCN(C1CCN(C(=O)C2CCNCC2)CC1)[C@@H]1CCc2ccc(OC)cc2C1
inactive: [10] | [5]

CC(C)CCO
inactive: [2] | [3] | [11] | [4] | [5]

CCCC(=O)OCC
inactive: [2] | [11] | [4] | [5]

O=C(CCCCCCCCc1cccnc1)N1CCC(C=C(c2ccccc2)c2ccccc2)CC1
inactive: [10] | [5] | [12]

CC1(C)C(=O)N(Br)C(=O)N1Br
inactive: [10] | [5]

CCn1nc(Cc2ccccc2)cc1C1CCN(C[C@H]2C[C@H](N(C)[C@@H](C(=O)O)C(C)C)C[C@@H]2c2cccc(F)c2)CC1
inactive: [2] | [3] | [11] | [4] | [5] | [12]

CCCCCCCCO
inactive: [2] | [3] | [11] | [4] | [5]

Cn1c(=O)cc(Oc2ccc(F)cc2F)c2cnc(NCC(C)(C)O)nc21
active: [2] 50 µM | [3] 24.4 µM | [4] 50 µM
inactive: [1] | [11] | [5]

Cc1ccc(O)cc1
inactive: [10] | [5]

CC(C)=CCCC(C)=CC=O
inactive: [1] | [2] | [3] | [11] | [4] | [5] | [9]

CCNc1ccccc1
inactive: [10] | [5]

O=C(O)c1cccc(Oc2ccccc2)c1
inactive: [2] | [3] | [12] | [9]

COC(=O)c1ccccc1O
inactive: [2] | [11] | [4] | [5]

COC(=O)c1c(Cl)c(Cl)c(C(=O)OC)c(Cl)c1Cl
inactive: [2] | [13] | [3] | [11]
active: [4] 50 µM | [5] 50 µM

O=C(NS(=O)(=O)/C=C/c1ccccc1)c1ccc(F)cc1Cl
inactive: [2] | [3] | [11] | [4]

COC(=O)CC(=O)OC
inactive: [2] | [3] | [11] | [4] | [8]

CCCCC(CC)COC(=O)CCCCCCCCC(=O)OCC(CC)CCCC (stereo not drawn)
active: [2] 12.1 µM | [3] 0.949 µM

CC(C)c1cccc(C(C)C)c1N1C(=O)c2ccc(O)cc2C1=O
active: [13] 41.1 µM

CCCCC(CC)COC(=O)c1ccc(C(=O)OCC(CC)CCCC)cc1 (stereo not drawn)
inactive: [10]

O=C1OC(=O)C2C3C=CC(C3)C12 (stereo not drawn)
inactive: [12]
